Hit rate of the full screen: of about 5,500 compounds, about 2,000 (36%) were called active. About 18% were inconclusive and are not listed. The list shows a part of the results. Values without a mark were called inactive. No stated cut-off is given here; in the data, active means normalized growth mostly below about 0.91 (no sharp cut-off); inconclusive means no clear call, values can overlap the other calls; inactive means mostly above about 0.92.
Test: chemical genetic growth profiling, strain panel (AID 1159580);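 further: tested at 20 µM; growth read once vehicle control cultures reached saturation at 30 °C; 1 = growth at the plate median or of vehicle wells; lower values mean less growth of the strain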
Conditions: growth OD
[1] = S. cerevisiae deletion strains, locus YDL101C, strain DUN1, active compounds read low
[2] = S. cerevisiae deletion strains, locus YHR030C, strain SLT2, active compounds read low
[3] = S. cerevisiae deletion strains, locus YAL013W, strain DEP1, active compounds read low
[4] = S. cerevisiae deletion strains, locus YBR229C, strain ROT2, active compounds read low
[5] = S. cerevisiae deletion strains, locus YCL061C, strain MRC1, active compounds read low
[6] = S. cerevisiae deletion strains, locus YDL134C, strain PPH21, active compounds read low
[7] = S. cerevisiae deletion strains, locus YDR150W, strain NUM1, active compounds read low
[8] = S. cerevisiae deletion strains, locus YEL061C, strain CIN8, active compounds read low
[9] = S. cerevisiae deletion strains, locus YGR078C, strain PAC10, active compounds read low
[10] = S. cerevisiae deletion strains, locus YHR087W, strain rtc3, active compounds read low
[11] = S. cerevisiae deletion strains, locus YJR043C, strain POL32, active compounds read low
[12] = S. cerevisiae deletion strains, locus YJR075W, strain HOC1, active compounds read low
[13] = S. cerevisiae deletion strains, locus YLR039C, strain RIC1, active compounds read low
[14] = S. cerevisiae deletion strains, locus YLR058C, strain SHM2 (second series), active compounds read low
[15] = S. cerevisiae deletion strains, locus YLR085C, strain ARP6, active compounds read low
[16] = S. cerevisiae deletion strains, locus YLR262C, strain YPT6, active compounds read low
[17] = S. cerevisiae deletion strains, locus YML094W, strain GIM5, active compounds read low
[18] = S. cerevisiae deletion strains, locus YMR219W, strain ESC1, active compounds read low
[19] = S. cerevisiae deletion strains, locus YMR307W, strain GAS1, active compounds read low
[20] = S. cerevisiae deletion strains, locus YNL153C, strain GIM3, active compounds read low
[21] = S. cerevisiae deletion strains, locus YNL298W, strain CLA4 (second series), active compounds read low
[22] = S. cerevisiae deletion strains, locus YNL322C, strain KRE1, active compounds read low
[23] = S. cerevisiae deletion strains, locus YNR030W, strain Alg12, active compounds read low
[24] = S. cerevisiae deletion strains, locus YPL055C, strain LGE1, active compounds read low
[25] = S. cerevisiae deletion strains, locus YPL241C, strain CIN2, active compounds read low
[26] = S. cerevisiae deletion strains, locus YPR135W, strain CTF4, active compounds read low

SMILES: O=C(Nc1ccc(OC(F)(F)F)cc1)OC1CN(C(c2ccccc2)c2ccccc2)C1
- normalized growth (S. cerevisiae deletion strains, locus YAR019C, strain CDC15, active compounds read low): 1
- normalized growth (S. cerevisiae deletion strains, locus YBL105C, strain PKC1, active compounds read low): 0.995
- normalized growth (S. cerevisiae deletion strains, locus YBR135W, strain CKS1, active compounds read low): 0.996
- normalized growth (S. cerevisiae deletion strains, locus YBR136W, strain MEC1, active compounds read low): 0.999
- normalized growth (S. cerevisiae deletion strains, locus YBR160W, strain CDC28, active compounds read low): 0.999
- normalized growth (S. cerevisiae deletion strains, locus YDL017W, strain CDC7, active compounds read low): 0.999
- normalized growth (S. cerevisiae deletion strains, locus YDL028C, strain MPS1, active compounds read low): 1
- normalized growth [1]: 0.984
- normalized growth (S. cerevisiae deletion strains, locus YDL108W, strain KIN28, active compounds read low): 0.991
- normalized growth (S. cerevisiae deletion strains, locus YDL132W, strain cdc53, active compounds read low): 1
- normalized growth (S. cerevisiae deletion strains, locus YDL214C, strain PRR2, active compounds read low): 0.993
- normalized growth (S. cerevisiae deletion strains, locus YDR052C, strain DBF4, active compounds read low): 0.99
- normalized growth (S. cerevisiae deletion strains, locus YDR054C, strain cdc34, active compounds read low): 0.988
- normalized growth (S. cerevisiae deletion strains, locus YDR226W, strain ADK1, active compounds read low): 0.995
- normalized growth (S. cerevisiae deletion strains, locus YDR477W, strain SNF1, active compounds read low): 0.988
- normalized growth (S. cerevisiae deletion strains, locus YER123W, strain YCK3, active compounds read low): 0.96
- normalized growth (S. cerevisiae deletion strains, locus YER133W, strain GLC7, active compounds read low): 0.992
- normalized growth (S. cerevisiae deletion strains, locus YFL009W, strain cdc4, active compounds read low): 0.988
- normalized growth (S. cerevisiae deletion strains, locus YFL029C, strain CAK1, active compounds read low): 0.992
- normalized growth (S. cerevisiae deletion strains, locus YFR003C, strain YPI1, active compounds read low): 0.998
- normalized growth (S. cerevisiae deletion strains, locus YFR019W, strain FAB1, active compounds read low): 0.983
- normalized growth (S. cerevisiae deletion strains, locus YFR028C, strain CDC14, active compounds read low): 1.01
- normalized growth (S. cerevisiae deletion strains, locus YGR040W, strain KSS1, active compounds read low): 0.987
- normalized growth (S. cerevisiae deletion strains, locus YGR052W, strain FMP48, active compounds read low): 1.1
- normalized growth (S. cerevisiae deletion strains, locus YGR092W, strain DBF2, active compounds read low): 0.961
- normalized growth [2]: 0.9
- normalized growth (S. cerevisiae deletion strains, locus YHR079C, strain IRE1, active compounds read low): 1.02
- normalized growth (S. cerevisiae deletion strains, locus YHR082C, strain KSP1, active compounds read low): 1.06
- normalized growth (S. cerevisiae deletion strains, locus YHR205W, strain SCH9, active compounds read low): 0.981
- normalized growth (S. cerevisiae deletion strains, locus YIL147C, strain SLN1, active compounds read low): 1
- normalized growth (S. cerevisiae deletion strains, locus YJL095W, strain BCK1, active compounds read low): 0.96
- normalized growth (S. cerevisiae deletion strains, locus YJL128C, strain PBS2, active compounds read low): 0.993
- normalized growth (S. cerevisiae deletion strains, locus YJL157C, strain FAR1, active compounds read low): 0.986
- normalized growth (S. cerevisiae deletion strains, locus YJR016C, strain ILV3, active compounds read low): 1.01
- normalized growth (S. cerevisiae deletion strains, locus YJR066W, strain TOR1 (second series), active compounds read low): 0.981
- normalized growth (S. cerevisiae deletion strains, locus YJR066W, strain TOR1, active compounds read low): 0.98
- normalized growth (S. cerevisiae deletion strains, locus YKL048C, strain ELM1, active compounds read low): 0.961
- normalized growth (S. cerevisiae deletion strains, locus YKL067W, strain YNK1, active compounds read low): 0.969
- normalized growth (S. cerevisiae deletion strains, locus YKL101W, strain HSL1, active compounds read low): 0.982
- normalized growth (S. cerevisiae deletion strains, locus YKL193C, strain SDS22, active compounds read low): 1.01
- normalized growth (S. cerevisiae deletion strains, locus YKL203C, strain TOR2, active compounds read low): 1.02
- normalized growth (S. cerevisiae deletion strains, locus YLR113W, strain HOG1, active compounds read low): 0.943
- normalized growth (S. cerevisiae deletion strains, locus YLR133W, strain CKI1, active compounds read low): 0.972
- normalized growth (S. cerevisiae deletion strains, locus YLR403W, strain SFP1, active compounds read low): 0.973
- normalized growth (S. cerevisiae deletion strains, locus YML070W, strain DAK1, active compounds read low): 0.966
- normalized growth (S. cerevisiae deletion strains, locus YMR001C, strain CDC5, active compounds read low): 1
- normalized growth (S. cerevisiae deletion strains, locus YMR205C, strain PFK2 (second series), active compounds read low): 0.967
- normalized growth (S. cerevisiae deletion strains, locus YMR277W, strain FCP1, active compounds read low): 1.01
- normalized growth (S. cerevisiae deletion strains, locus YNL006W, strain LST8, active compounds read low): 0.994
- normalized growth (S. cerevisiae deletion strains, locus YNL020C, strain ARK1, active compounds read low): 0.969
- normalized growth (S. cerevisiae deletion strains, locus YNL161W, strain CBK1, active compounds read low): 1
- normalized growth (S. cerevisiae deletion strains, locus YNL183C, strain NPR1, active compounds read low): 0.969
- normalized growth (S. cerevisiae deletion strains, locus YNL207W, strain RIO2, active compounds read low): 0.985
- normalized growth (S. cerevisiae deletion strains, locus YNL222W, strain SSU72, active compounds read low): 1
- normalized growth (S. cerevisiae deletion strains, locus YNL307C, strain MCK1 (second series), active compounds read low): 1
- normalized growth (S. cerevisiae deletion strains, locus YOL078W, strain AVO1, active compounds read low): 1
- normalized growth (S. cerevisiae deletion strains, locus YOL136C, strain PFK27, active compounds read low): 0.986
- normalized growth (S. cerevisiae deletion strains, locus YOR061W, strain CKA2, active compounds read low): 0.987
- normalized growth (S. cerevisiae deletion strains, locus YOR119C, strain RIO1, active compounds read low): 1.06
- normalized growth (S. cerevisiae deletion strains, locus YOR231W, strain MKK1, active compounds read low): 1.01
- normalized growth (S. cerevisiae deletion strains, locus YOR329C, strain SCD5, active compounds read low): 0.999
- normalized growth (S. cerevisiae deletion strains, locus YPL031C, strain PHO85, active compounds read low): 0.99
- normalized growth (S. cerevisiae deletion strains, locus YPL153C, strain RAD53, active compounds read low): 0.961
- normalized growth (S. cerevisiae deletion strains, locus YPL204W, strain HRR25, active compounds read low): 0.96
- normalized growth (S. cerevisiae deletion strains, locus YPL209C, strain IPL1, active compounds read low): 0.984
- normalized growth (S. cerevisiae deletion strains, locus YPL256C, strain CLN2, active compounds read low): 1
- normalized growth (S. cerevisiae deletion strains, locus YPR025C, strain CCL1, active compounds read low): 1
- normalized growth (S. cerevisiae deletion strains, locus YPR106W, strain ISR1, active compounds read low): 0.991
- normalized growth (S. cerevisiae deletion strains, locus YPR111W, strain DBF20, active compounds read low): 0.977
- normalized growth (S. cerevisiae deletion strains, strain NNK1, active compounds read low): 0.981
- normalized growth (S. cerevisiae deletion strains, strain TSCII, active compounds read low): 1.01

SMILES: CSC(=NC#N)N1CCN(c2ccc([N+](=O)[O-])cn2)CC1
- normalized growth [3]: 0.997
- normalized growth [4]: 1.01
- normalized growth [5]: 1
- normalized growth [1]: 1.02
- normalized growth [6]: 0.987
- normalized growth [7]: 1.07
- normalized growth [8]: 0.957
- normalized growth [9]: 0.996
- normalized growth [2]: 0.958
- normalized growth [10]: 0.991
- normalized growth (S. cerevisiae deletion strains, locus YJL187C, strain SWE1, active compounds read low): 0.993
- normalized growth [11]: 1.01
- normalized growth [12]: 1.01
- normalized growth [13]: 0.986
- normalized growth [14]: 0.989
- normalized growth [15]: 0.933
- normalized growth [16]: 0.978
- normalized growth [17]: 0.966
- normalized growth [18]: 0.996
- normalized growth (S. cerevisiae deletion strains, locus YMR263W, strain SAP30, active compounds read low): 1.01
- normalized growth [19]: 1.1
- normalized growth [20]: 1
- normalized growth [21]: 0.978
- normalized growth [22]: 0.99
- normalized growth [23]: 0.954
- normalized growth [24]: 1.08
- normalized growth [25]: 0.99
- normalized growth [26]: 1.09
- normalized growth (S. cerevisiae strains, strain wild type, active compounds read low): 0.983

SMILES: O=[N+]([O-])c1ccc(N2CCCN(C(=S)Nc3ccc(Cl)cc3Cl)CC2)nc1
- normalized growth [3]: 0.966
- normalized growth [4]: 0.96
- normalized growth [5]: 0.956
- normalized growth [1]: 0.942
- normalized growth [6]: 0.979
- normalized growth [7]: 0.886
- normalized growth [8]: 0.912
- normalized growth [9]: 0.961
- normalized growth (S. cerevisiae deletion strains, locus YGR229C, strain SMI1, active compounds read low): 0.989
- normalized growth [2]: 0.422 (active)
- normalized growth [10]: 0.906 (active)
- normalized growth [11]: 0.984
- normalized growth [12]: 0.937
- normalized growth [13]: 0.628 (active)
- normalized growth [14]: 0.96
- normalized growth [15]: 0.543 (active)
- normalized growth [16]: 0.686 (active)
- normalized growth [17]: 0.932
- normalized growth [18]: 0.982
- normalized growth [19]: 0.433 (active)
- normalized growth [20]: 0.98
- normalized growth [21]: 0.831 (active)
- normalized growth [22]: 0.98
- normalized growth [23]: 0.8 (active)
- normalized growth (S. cerevisiae deletion strains, locus YOL006C, strain TOP1, active compounds read low): 0.831
- normalized growth [24]: 0.928
- normalized growth [25]: 0.866
- normalized growth [26]: 0.337 (active)

From PubChem BioAssay AID1159580 (chemical genetic matrix, 2015)
